Screen size: about 340,000 compounds; about 3,300 (0.97%) were called active. Shown is part of a subset that was picked to be rich in actives. Values without a mark were called inactive.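 Rule for the calls: active = mean activation above about 17%, with every replicate also reaching it (limit read from the data, passing the limit was not always enough); inconclusive = only one of the two conditions met; inactive = the rest.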

Our source for the activation values is PubChem BioAssay AID493131 (Broad Institute, 2011).

Chain of Protein FosB (Mus musculus) (P13346 whole entry, looked up): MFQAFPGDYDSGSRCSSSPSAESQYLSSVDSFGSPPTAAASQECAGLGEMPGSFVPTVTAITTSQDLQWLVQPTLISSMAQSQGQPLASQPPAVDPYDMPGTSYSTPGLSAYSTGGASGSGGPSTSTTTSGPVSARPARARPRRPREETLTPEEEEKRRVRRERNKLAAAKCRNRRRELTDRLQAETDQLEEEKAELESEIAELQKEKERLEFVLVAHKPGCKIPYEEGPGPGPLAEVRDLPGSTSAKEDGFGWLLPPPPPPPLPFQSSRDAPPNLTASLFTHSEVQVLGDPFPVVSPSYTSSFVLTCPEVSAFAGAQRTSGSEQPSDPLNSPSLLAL

The assay concerns the target Protein FosB (Mus musculus) (UniProt P13346). Put plainly: activators of delta FosB homodimer, primary screen, biochemical, fluorescence polarization, TAMRA-CDK5 oligo, single point (AID 493131).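 Note: fluorescence polarization rise as delta FosB binds a TAMRA Cdk5 AP-1 oligo.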 As to conditions: purified delta FosB, at 25 µM, active compounds read high, percent of positive-control signal above neutral wells.
As to `COc1ccc(NC(=O)CN(C)C(=O)c2ccc(NC3CC3)c([N+](=O)[O-])c2)cc1`, the activation was 4.11%.

In the case of `COC(=O)c1scc(C)c1NC(=O)CSc1ccc(Cl)cc1`, the activation was 35% (active).

As to `CC(=O)Nc1ccc(S(=O)(=O)N2CCC(NC(=O)c3ccccc3)CC2)cc1`, the activation is 3.46%. For `COc1cccc(CNC(=O)c2nnn(CC(=O)Nc3cc(C)ccc3C)c2N)c1` the value was 52.8% (active); for `Cc1ccc(/C=N/NC(=O)COc2ccccc2-c2ccccc2)cc1`, 2.13%. In the case of `COc1ccc([N+](=O)[O-])cc1N(CC(O)Cn1nnc2ccccc21)S(=O)(=O)c1ccc(C)cc1` (configuration not stated), the activation was -8.08%. Under `COc1ccc(-c2cc(=O)c3c(O)cc(O[C@@H]4O[C@H](CO[C@@H]5O[C@@H](C)[C@H](O)[C@@H](O)[C@H]5O)[C@@H](O)[C@H](O)[C@H]4O)cc3o2)cc1O` stands 74.8% (active). As to `CC(Sc1nncn1C)C(=O)Nc1ccccc1-c1ccccc1` (configuration not stated), the activation was -4.45%. Consider `O=C(Nc1c[nH]c(=O)[nH]c1=O)OCc1ccccc1`, for which the activation is 1.77%. As for `O=C(COC(=O)c1cnccn1)Nc1cccc2ccccc12`, the activation is -2.31%. In the case of `C=CCn1c(=NC(=O)c2ccc(S(=O)(=O)N3CCCC3)cc2)sc2cc(NC(C)=O)ccc21`, the activation is 50.4% (active). As to `CCCOCC(O)CC(CC)C(=O)NNC(=S)Nc1ccccc1` (configuration not stated), the activation is -0.789%. Under `CC(=O)c1ccc(NC(=O)C2CC(=O)Nc3nc4ccccc4n32)cc1` (configuration not stated) stands 19.8% (active); under `COc1ccc(C(=O)Nc2c(N)nc(SCC(=O)N3CCC(C)CC3)[nH]c2=O)cc1OC`, -3.09%; under `O=C(NCCc1ccccn1)c1cc(-c2ccc(Cl)cc2)nc2ccccc12`, -16.7%. `C[N+](C)(CCCCCC[N+](C)(C)CCCN1C(=O)c2cccc3cccc(c23)C1=O)CCCN1C(=O)c2cccc3cccc(c23)C1=O`: the activation was 85% (active). Turning to `CCOC(=O)N1CCC(NC(=O)C(C)n2c3ccccc3c3cnn(C)c(=O)c32)CC1` (configuration not stated), the activation was -6.6%.

As to `Cc1n[nH]c(=O)c2c1nnn2Cc1ccc(F)cc1`, the activation was 0.186%. With `COc1ccc(OC)c(S(=O)(=O)Nc2c(C)nn(C)c2C)c1`, the activation is 1.81%. For `O=C(c1ccc(NS(=O)(=O)c2ccc3[nH]c(=O)[nH]c3c2)cc1)N1CCCCC1` the value was -5.69%; for `CCN(CC)c1ccc(S(=O)(=O)N2CCOCC2)cc1NC(=O)CSc1cccc[n+]1[O-]`, 4.76%; for `COC(=O)c1nc2n(n1)C(c1ccc([N+](=O)[O-])cc1)C(C(=O)Nc1ccc(Cl)cc1)=C(C)N2` (configuration not stated), 34.5% (active).

Turning to `CC(=O)Nc1sc2c(c1C(c1cccc(F)c1)N1CCN(CCO)CC1)CCCC2` (configuration not stated), the activation is -12.2%. For `CC(Sc1nc2cc(Cl)ccc2s1)C(=O)Nc1ccc2c(c1)OCO2` (configuration not stated) the value was -3.52%; for `O=C(CSc1nnc(Cn2cnc3ccccc32)o1)c1ccccc1`, -10.9%; for `COc1ccc(/C=C/C(=O)OCC(=O)N2CCN(S(=O)(=O)c3ccc(C)cc3C)CC2)cc1OC`, 19.8% (active).

Regarding `O=C(CN1CCN(S(=O)(=O)c2ccc(Cl)s2)CC1)N1CCCCC1`, the activation is -6.89%. As to `Cc1ccc(S(=O)(=O)NCC(=O)Nc2ccc3c(c2)OCCO3)cc1`, the activation was -0.347%. For `COc1ccc(N2CCN(C(=O)[C@@H](NC(=O)c3cc(OC)cc(OC)c3)C(C)C)CC2)cc1` the value was -9.58%; for `COc1ccc(S(=O)(=O)N(CC(=O)N/N=C/c2ccc(C(=O)O)cc2)Cc2ccccc2)cc1OC`, -11.9%; for `CN(CCNC(=O)c1cc2c(-c3ccccc3F)nn(C)c2s1)C1CCCCC1`, -29%. Turning to `COc1ccc(C2C(C(=O)Nc3ccccc3OC)=C(C)Nc3nnnn32)c(OC)c1` (configuration not stated), the activation was -2.93%.

In the case of `O=C(Nc1ccccc1)C1CC(=O)n2c(nc3ccccc32)N1` (configuration not stated), the activation was 12%. Turning to `CC1(C)CC(=O)c2c(n(S(=O)(=O)c3ccccc3)c3ccc(NS(=O)(=O)c4ccccc4)cc23)C1`, the activation was -1.95%.

With `COC(=O)C(C(=O)Nc1cccc(Cl)c1C)C1CCCC1` (configuration not stated), the activation is 0.709%.

In the case of `CC(=O)Nc1ccc(S(=O)(=O)N2CCN(CCCOc3cc(C)ccc3C)CC2)cc1`, the activation was 0.131%. As for `O=C(CN1C(=O)c2cccc3cccc(c23)C1=O)N1CCCCC1`, the activation was 2.41%. Under `COC(=O)c1cc(NC(=O)CN2CCN(C(C)=O)CC2)cc(C(=O)OC)c1` stands 2.81%; under `CC(C)c1c(C(=O)N/N=C/c2ccc(-c3ccccc3)cc2)nnn1-c1nonc1N`, -2.45%. For the compound `O=C(Nc1ccc(N2CCN(C(=O)c3cccs3)CC2)cc1)c1cccnc1Cl`, the activation was -0.363%.

On to `CC(C)Cn1c(N)c(C(=O)COC(=O)CN2C(=O)C3CC=CCC3C2=O)c(=O)n(C)c1=O` (configuration not stated), for which the activation is -11.5%. Take `O=S(=O)(NCC1CN(S(=O)(=O)c2ccc3c(c2)OCCO3)C1)c1c(F)cccc1F`: the activation was 2.95%. In the case of `O=c1c2ccccc2oc2nc(C3CCCCC3)n(Cc3ccco3)c(=O)c12`, the activation was 34% (active).

For the compound `COc1ccc(C(=O)Nc2c(N)nc(SCC(=O)Nc3ccc(C(C)=O)cc3)[nH]c2=O)cc1`, the activation is 22% (active).

With `Clc1ccc(C2[C@H]3CN(CC4CCCCC4)[C@H](c4ccccc4)C34CC2(c2cccnc2)C4)cn1` (some centres not stated), the activation was 2.72%. Regarding `O=C1c2cccc3cccc(c23)C(=O)N1CCCCCc1n[nH]c(=S)o1`, the activation is -2.23%. As for `COc1ccc2c(CC(=O)Nc3nnc(C4CC4)s3)coc2c1`, the activation was -0.902%. As to `O=C(/C=C/c1ccc(F)cc1)NCCNC(=O)/C=C/c1ccc(F)cc1`, the activation is 53.1% (active).

Consider `Cc1ccc(CC2CC(=O)N(c3ccc4c(c3)OCCO4)C2=O)cc1` (configuration not stated), for which the activation was -9.23%. On to `O=C(Nc1nnc(Cc2ccccc2)s1)c1cnccn1`, for which the activation was -3.57%.

For the compound `COC(=O)C1=C(C)N(c2ccc(C)cc2)/C(=C/c2ccc(O)cc2)C1=O`, the activation is -7.3%.

On to `COc1ccc2sc(-c3ccc(N(C)C)cc3)c(C#CCO)c2c1`, for which the activation is -9.84%. For `Cc1ccccc1NC(=O)c1ccc(COc2ccc3c(C)cc(=O)oc3c2)cc1` the value was 22.2% (active); for `O=C(O)c1cccnc1NC1CCCC1`, 1.59%.

As for `O=C1c2cccnc2C(Nc2ccc(S(=O)(=O)N3CCCCCC3)cc2)N1Cc1ccccc1` (configuration not stated), the activation was -10.2%. For `Cc1ccc(C(=O)NNc2ncnc3ccccc23)cc1`, the activation was -2.14%.

For `Nc1ccc(C(=O)OCC(=O)NC2CCCc3ccccc32)cc1[N+](=O)[O-]` (configuration not stated), the activation was 35.5% (active). As for `Cc1ccc(-n2c(SCC(=O)Nc3ccc4c(c3)OCO4)nnc2-c2ccccn2)cc1`, the activation is -2.46%. For the compound `O=C(CS(=O)(=O)c1ccccc1)Nc1ccc(S(=O)(=O)Nc2ccccn2)cc1`, the activation was 1.81%. For `Cc1ccc(NC(=O)NC(=O)N(C2CCCCC2)S(=O)(=O)c2ccccc2)cc1` the value was -0.8%; for `CCOc1ccc2nc(NC(=O)c3cc([N+](=O)[O-])ccc3N3CCOCC3)sc2c1`, 26.6% (active). As for `C#Cc1ccc([C@@H]2C=C(C(=O)O)O[C@H](OCCCCO)C2)cc1`, the activation was -5.67%.

On to `CC1=NN(c2cccc(Cl)c2)C(=O)C12CC(C)=C(C)CS2` (configuration not stated), for which the activation was -6.87%.

Turning to `CN(CC(O)COc1ccc(S(=O)(=O)N2CCOCC2)cc1Cl)C1CCCCC1` (configuration not stated), the activation was -9.15%. For `CS(=O)(=O)c1ccc(-c2nnn(CC(=O)Nc3ccc4c(c3)OCCO4)n2)cc1`, the activation is 37.1% (active).

Consider `Nc1nc(SCC(=O)Nc2cc(C(F)(F)F)ccc2Cl)[nH]c(=O)c1NC(=O)c1ccco1`, for which the activation is 48.3% (active).

Consider `CC(C)C(NC(=O)c1cccc(S(=O)(=O)N2CCOCC2)c1)C(=O)NCCc1ccccn1` (configuration not stated), for which the activation was -1.29%. Turning to `CC(C)CCNC(=O)c1ccc2c(Cl)c3c(nc2c1)CCC3`, the activation was -19.8%. Regarding `O=[N+]([O-])c1cc2ccccc2nc1-c1ccccc1`, the activation was -4.74%.

As for `COc1ccc(CCNC(=O)c2nnc(CS(=O)(=O)c3ccccc3)o2)cc1OC`, the activation is -8.02%.

As for `O=[N+]([O-])c1ccc(N2CCN(c3ccc(O)cc3)CC2)c(Cl)c1`, the activation was -9.93%. Under `Nc1nc(COC(=O)CCC(=O)c2ccc(Cl)cc2)nc(Nc2ccccc2)n1` stands 21.6% (active); under `COc1cccc(NC(=O)COC(=O)CCOc2ccccc2OC)c1`, 2.67%. On to `CCC(C)NC(=O)c1ccc(NC(=O)CC2SC(N3CCCCC3)=NC2=O)cc1` (configuration not stated), for which the activation is -9.42%. In the case of `C#CCOCCOCCOCCNc1nc(N2CCN(C(=O)C([C@@H](C)O)n3cc([C@@H](N)CCCCN)nn3)CC2)nc(N2CCN(C(=O)[C@H](CCCCN)n3cc(CN)nn3)CC2)n1` (some centres not stated), the activation was 31.3% (active). `CC(=O)NC(Cc1ccc(F)c(F)c1)C(=O)NC1CCN(c2nnnn2-c2ccccc2)CC1` (configuration not stated): the activation was -5.56%. `Cc1nc2cc(NC(=O)CSc3nc4c(C)cccc4cc3C#N)ccc2s1`: the activation is 61.2% (active).

Turning to `O=C(NCCN=C1NS(=O)(=O)c2ccccc21)c1ccc(S(=O)(=O)N2CCOCC2)cc1`, the activation was -16.1%.

As for `COc1ccc(-c2cc3nc(C)c(CCC(=O)NC(C)CCc4ccco4)c(C)n3n2)c(OC)c1` (configuration not stated), the activation was -2.13%.

For `Cc1ccc(NC(=O)CCC(=O)N2CCC(c3ccccc3)=N2)cc1S(=O)(=O)N1CCCCC1`, the activation was 10.2%. For the compound `CC(Sc1nc(-c2ccccc2)cc(C(F)(F)F)n1)C(=O)Nc1ccc2c(c1)OCO2` (configuration not stated), the activation is 30.4% (active). Take `Cc1ccc(SCC(=O)Nc2ccc3c(c2)OCCO3)cc1`: the activation is -1.62%. Regarding `COc1ccc2nc(C)cc(Nc3cccc(C(=O)O)c3)c2c1`, the activation is -0.297%.

With `CCOc1ccc(CNC(=O)C2CCCN(c3nnc(C)c4c(C)n(-c5ccccc5)nc34)C2)cc1` (configuration not stated), the activation was -5.11%. Consider `COc1ccc(OC)c(C(=O)c2ccc(Cl)cc2)c1`, for which the activation was 6.81%. For `N#Cc1c(NC(=O)CSc2nc3ccccc3c(=O)n2Cc2ccco2)sc2c1CCCC2` the value was 6.6%; for `C=CCc1ccccc1OCC(O)CN1CCN(CCO)CC1` (configuration not stated), -2.68%.

Regarding `Cc1oc(CC(C)C)c(CN2CCCC2)c1C(=O)O`, the activation is 4.27%. Turning to `Cc1sc2nc(CSCC(=O)NC3CCCCC3)[nH]c(=O)c2c1C`, the activation is -10.1%. As for `O=C(Cc1ccc(Cl)cc1)c1ccccc1`, the activation was -2.82%. On to `CC(NS(=O)(=O)c1ccc(Cl)cc1)C(=O)Nc1ccc2c(c1)OCCO2` (configuration not stated), for which the activation was 1.9%.

Consider `Cc1ccc2c(c1)C1CN(C)CCC1N2S(=O)(=O)c1cccc(F)c1` (configuration not stated), for which the activation was 1.55%.
